From PubChem BioAssay (EPA / NIEHS) come the findings set out here.

Read-out in assay [1]: Urokinase-type plasminogen activator receptor (uPAR), PLAUR (gene 5329)
In words: BSK_CASM3C_uPAR: BioMAP Diversity Plus: CASM3C Assay for Urokinase-type plasminogen activator receptor (uPAR) Biomarker Activity (AID 2283054).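 Note: cell-surface uPAR protein level quantified by ELISA.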 The settings on record: primary human coronary artery smooth muscle cells; actives raise or lower the signal.

Read-out in assay [2]: Vascular cell adhesion molecule 1 (VCAM1), VCAM1 (gene 7412)
In words: BSK_CASM3C_VCAM1: BioMAP Diversity Plus: CASM3C Assay for Vascular cell adhesion molecule 1 (VCAM1) Biomarker Activity (AID 2283055).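 Note: VCAM-1 protein level quantified by ELISA on the cells.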 The settings on record: primary human coronary artery smooth muscle cells; actives raise or lower the signal.

Read-out in assay [3]: Collagen III, COL3A1 (gene 1281)
Nature of the assay: BSK_hDFCGF_CollagenIII: BioMAP Diversity Plus: hDFCGF Assay for Collagen III Biomarker Activity (AID 2283056). Conditions: primary human foreskin fibroblasts; actives raise or lower the signal. In outline: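 Human foreskin primary fibroblasts were exposed to test chemicals for 24 h, after which collagen III was quantified by ELISA. Activity was fitted bidirectionally against DMSO as negative control and baseline.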

The nature of assay [4]: BSK_hDFCGF_Proliferation: Cell Proliferation Assessment in the BioMAP Diversity Plus: hDFCGF Assay (AID 2283059).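 Note: curves fitted for both rise and fall of signal versus DMSO baseline.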 The settings on record: primary human foreskin fibroblasts. The gist of the method: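 Primary human foreskin fibroblasts, sub-confluent; […]; 10% TCA fix, 0.1% SRB stain, A560 total protein. Gain/loss fitted bidirectionally vs DMSO control.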
Read-out in assay [5]: Macrophage colony-stimulating factor (MCSF), CSF1 (gene 1435)
In words: BSK_hDFCGF_MCSF: BioMAP Diversity Plus: hDFCGF Assay for Macrophage colony-stimulating factor (MCSF) Biomarker Activity (AID 2283060). Conditions: primary human foreskin fibroblasts; actives raise or lower the signal. In outline: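 Human foreskin primary fibroblasts were treated with test chemical for 24 h, and M-CSF was then measured by ELISA. Data were fitted bidirectionally against DMSO as the negative control and activity baseline.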

Assay [6] is described as follows: BSK_hDFCGF_SRB: Viability Assessment in the BioMAP Diversity Plus: hDFCGF Assay (AID 2283061).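 Note: cells exposed to compound for 24 h before the read.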 Conditions: primary human foreskin fibroblasts. The gist of the method:
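Human foreskin primary fibroblasts were treated with compound and assessed 24 h after dosing. Total protein was measured by sulforhodamine B staining (0.1% SRB after 10% TCA fixation, 560 nm read) as a cytotoxicity marker, with bidirectional fitting against DMSO baseline.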

Read-out in assay [7]: TIMP metallopeptidase inhibitor 1 (TIMP1), TIMP1 (gene 7076)
In words: BSK_hDFCGF_TIMP1: BioMAP Diversity Plus: hDFCGF Assay for TIMP metallopeptidase inhibitor 1 (TIMP1) Biomarker Activity (AID 2283062). The settings on record: primary human foreskin fibroblasts; actives raise or lower the signal. In outline: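 Primary human foreskin fibroblasts in the hDFCGF system were dosed with compound for 24 h, then TIMP-1 was measured by ELISA. Activity was fitted bidirectionally relative to DMSO control; parallel SRB staining assessed cytotoxicity.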

Read-out in assay [8]: Monokine induced gamma interferon (MIG), CXCL9 (gene 4283)
Nature of the assay: BSK_hDFCGF_MIG: BioMAP Diversity Plus: hDFCGF Assay for Monokine induced gamma interferon (MIG) Biomarker Activity (AID 2283063). The settings on record: primary human foreskin fibroblasts; actives raise or lower the signal. The gist of the method:
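ELISA read-out of MIG from primary human dermal fibroblasts 24 h post-dosing. Gain or loss of signal fitted bidirectionally, DMSO as baseline.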

Read-out in assay [9]: Matrix Metallopeptidase 1 (MMP1), MMP1 (gene 4312)
Nature of the assay: BSK_hDFCGF_MMP1: BioMAP Diversity Plus: hDFCGF Assay for Matrix Metallopeptidase 1 (MMP1) Biomarker Activity (AID 2283064). The settings on record: primary human foreskin fibroblasts; actives raise or lower the signal. The gist of the method:
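ELISA read-out of MMP1 from human foreskin fibroblasts (primary skin cells), 24 h post-dose. Gain or loss of signal was fitted bidirectionally versus DMSO negative control; cytotoxicity was checked by SRB in parallel cultures.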

Read-out in assay [10]: Vascular cell adhesion molecule 1 (VCAM1), VCAM1 (gene 7412)
In words: BSK_hDFCGF_VCAM1: BioMAP Diversity Plus: hDFCGF Assay for Vascular cell adhesion molecule 1 (VCAM1) Biomarker Activity (AID 2283065).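 For AC50: VCAM-1 protein level quantified by ELISA after 24 h chemical exposure.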 The settings on record: primary human foreskin fibroblasts; actives raise or lower the signal. The gist of the method:
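Primary human foreskin fibroblasts (hDFCGF system) were dosed with chemical and VCAM-1 was measured by ELISA 24 h later. Bidirectional curve fitting used DMSO as negative control and activity baseline.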

Read-out in assay [11]: Plasminogen activator inhibitor-1 (PAI1), SERPINE1 (gene 5054)
In words: BSK_hDFCGF_PAI1: BioMAP Diversity Plus: hDFCGF Assay for Plasminogen activator inhibitor-1 (PAI1) Biomarker Activity (AID 2283066). Conditions: primary human foreskin fibroblasts; actives raise or lower the signal. The gist of the method:
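PAI-1 levels in human dermal foreskin fibroblasts were quantified by ELISA 24 h after dosing, with gain or loss analysed against DMSO. Overt cytotoxicity was checked by sulforhodamine B total-protein staining in parallel cultures.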

Read-out in assay [12]: Intercellular Adhesion Molecule 1 (ICAM1), ICAM1 (gene 3383)
In words: BSK_KF3CT_ICAM1: BioMAP Diversity Plus: KF3CT Assay for Intercellular Adhesion Molecule 1 (ICAM1) Biomarker Activity (AID 2283067). The settings on record: primary human keratinocytes with fibroblasts; actives raise or lower the signal. The gist of the method: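 Human keratinocyte plus foreskin fibroblast primary co-culture was exposed to chemical for 24 h. ICAM-1 was then quantified by ELISA, and the data were fit bidirectionally against DMSO as the negative control and baseline.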

Read-out in assay [13]: Interferon-gamma inducible Protein 10 (IP10), CXCL10 (gene 3627)
In words: BSK_KF3CT_IP10: BioMAP Diversity Plus: KF3CT Assay for Interferon-gamma inducible Protein 10 (IP10) Biomarker Activity (AID 2283068). Conditions: primary human keratinocytes with fibroblasts; actives raise or lower the signal. In outline:
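In a primary skin co-culture of keratinocytes and fibroblasts, IP-10 is quantified by ELISA at 24 h after dosing. SRB staining of parallel wells monitors overt toxicity. Curves are fitted both directions against DMSO.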

Assay [14] in a line: BSK_KF3CT_SRB: Viability Assessment in the BioMAP Diversity Plus: KF3CT Assay (AID 2283069).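 Note: fitted for both signal gain and loss against DMSO baseline.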 The settings on record: primary human keratinocytes with fibroblasts. The gist of the method: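 SRB read-out at 560 nm (0.1% stain, TCA-fixed cells) gauges overt cytotoxicity in a human skin keratinocyte–fibroblast co-culture 24 h post-dosing. Signal change was fitted bidirectionally relative to DMSO control.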

Read-out in assay [15]: Interleukin-1 alpha (IL1a), IL1A (gene 3552)
Nature of the assay: BSK_KF3CT_IL1a: BioMAP Diversity Plus: KF3CT Assay for Interleukin-1 alpha (IL1a) Biomarker Activity (AID 2283070). Conditions: primary human keratinocytes with fibroblasts; actives raise or lower the signal. The gist of the method: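 Primary skin co-culture (keratinocytes, foreskin fibroblasts), 24 h exposure; ELISA for IL-1a; bidirectional curve fit vs DMSO.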

Read-out in assay [16]: TIMP metallopeptidase inhibitor 2 (TIMP2), TIMP2 (gene 7077)
In words: BSK_KF3CT_TIMP2: BioMAP Diversity Plus: KF3CT Assay for TIMP metallopeptidase inhibitor 2 (TIMP2) Biomarker Activity (AID 2283071). The settings on record: primary human keratinocytes with fibroblasts; actives raise or lower the signal. The gist of the method:
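TIMP-2 measured by ELISA at 24 h in human keratinocyte/fibroblast primary co-cultures exposed to chemicals. Both increases and decreases were fitted against DMSO. Parallel cultures were stained with SRB for total protein as an overt-cytotoxicity check.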

Read-out in assay [17]: Transforming growth factor beta 1 (TGFb1), TGFB1 (gene 7040)
Nature of the assay: BSK_KF3CT_TGFb1: BioMAP Diversity Plus: KF3CT Assay for Transforming growth factor beta 1 (TGFb1) Biomarker Activity (AID 2283072). Conditions: primary human keratinocytes with fibroblasts; actives raise or lower the signal. In outline:
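ELISA quantifies TGF-b1 at 24 h post-dose in a primary human skin co-culture of keratinocytes and fibroblasts, with gain or loss judged against DMSO. Parallel SRB total-protein staining flags overt cytotoxicity.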

Read-out in assay [18]: Interleukin-8 (IL8), CXCL8 (gene 3576)
Nature of the assay: BSK_hDFCGF_IL8: BioMAP Diversity Plus: hDFCGF Assay for Interleukin-8 (IL8) Biomarker Activity (AID 2283058). The settings on record: primary human foreskin fibroblasts; actives raise or lower the signal. The gist of the method: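 hDFCGF human dermal fibroblasts; 24 h chemical exposure; IL-8 by ELISA; bidirectional curve fit vs DMSO baseline; gain or loss of signal scored.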

Read-out in assay [19]: Epidermal growth factor receptor (EGFR), EGFR (gene 1956)
In words: BSK_hDFCGF_EGFR: BioMAP Diversity Plus: hDFCGF Assay for Epidermal growth factor receptor (EGFR) Biomarker Activity (AID 2283057). Conditions: primary human foreskin fibroblasts; actives raise or lower the signal. The gist of the method: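 EGFR levels by ELISA in human dermal fibroblast cultures, 24 h post-treatment, fitted bidirectionally versus DMSO. Parallel wells stained with sulforhodamine B to detect overt cytotoxicity.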

Values joined by “and” are separate entries in the source; they are usually repeats but may differ in a detail not shown here. Identical values can stand only once. More than one record can exist for a structure, and the calls need not agree. Active and inactive are the calls of the source. Rule for the calls: active = hit-call score of the fitted dose curve at least 0.9, where 1 is the maximum; inactive = score below 0.9.

Consider `Nc1ncc([N+](=O)[O-])s1`, for which the result in [1], in assay [2], in assay [3], in [4], in assay [5] and in assay [6] was inactive. The outcome in assay [7], in assay [8], in assay [9], in assay [10], in [11] and in [12] was inactive. For the same compound, the outcome in [13], in assay [14], in assay [15], in assay [16] and in assay [17] was inactive.

Regarding `C[C@@H]1C[C@@H]([C@H](O)CC2CC(=O)NC(=O)C2)C(=O)[C@@H](C)C1`, the AC50 was 3800 nM (active) in assay [1]; 926 nM (active) in assay [2]; 4.27 µM (active) in assay [4]; 4100 nM (active) in [5]; 2490 nM (active) in assay [7]; 4400 nM (active) in assay [8]. Further, the AC50 in assay [9] is 3370 nM (active); in assay [10] it was 915 nM (active); in assay [11], 2900 nM (active); in assay [12], 7240 nM (active); in assay [13] it was 12900 nM (active); in assay [14], 11600 nM (active). Also, the AC50 in [15] was 31200 nM (active); in [16] it was 8400 nM (active); in assay [17], 2790 nM (active).

In the case of `CC(=O)OC(c1ccccc1)C(Cl)(Cl)Cl` (configuration not stated), the outcome in assay [1], in [2], in [3], in assay [18], in assay [5] and in [6] was inactive. In addition, the outcome in assay [7], in [8], in [9], in assay [10], in [11] and in [12] was inactive. In addition, the outcome in assay [13], in [14], in assay [15] and in [16] was inactive. For the same compound, the concentration at half-maximal activity (AC50) in assay [4] is 31 µM (active) and 25.6 µM (active); in assay [8], 36700 nM (active).

Regarding `Oc1cccc2cccnc12`, the outcome in [1], in [2] and in [18] was inactive. Also, the AC50 in [3] was 3470 nM (active); in assay [19] it was 275 nM (active); in assay [4] it was 0.852 µM (active); in [5], 301 nM (active); in [6], 564 nM (active); in [7], 201 nM (active). Besides, the AC50 in [8] was 169 nM (active); in [9], 927 nM (active); in [10] it was 1030 nM (active); in [11], 331 nM (active); in assay [12], 2140 nM (active); in assay [13], 2550 nM (active). Further, the AC50 was 2780 nM (active) in [14], 2130 nM (active) in assay [15], 3680 nM (active) in assay [16] and 2350 nM (active) in assay [17].

Regarding `CCNc1nc(NC(C)(C)C)nc(SC)n1`, the result in assay [1], in [2], in [3], in assay [19], in [18] and in assay [4] was inactive. Moreover, the result in assay [5], in assay [6], in assay [7], in [8], in assay [9] and in assay [10] was inactive. The result in assay [11], in assay [12], in [13], in [14] and in assay [17] was inactive. Also, the AC50 in assay [15] and in assay [16] was 20000 nM (active) throughout.

On to `COP(=S)(OC)Oc1ccc(S(=O)(=O)N(C)C)cc1`, for which the outcome in assay [1], in [2], in assay [3], in [19], in [18] and in assay [5] was inactive. The result in [6], in assay [7], in assay [8], in assay [9], in assay [10] and in assay [11] was inactive. The outcome in assay [12], in assay [13], in assay [14], in assay [15], in [16] and in [17] was inactive. Further, the AC50 in assay [4] was 28.2 µM (active).
